# Screening data from PubChem BioAssay.
# This is a sample that favours compounds with a hit; in the whole collection about 0.85% have one here.
# GAA inhib: qHTS Assay for Inhibitors of Human alpha-Glucosidase as a Potential Chaperone Treatment of Pompe Disease. Lysosomal alpha-glucosidase (Homo sapiens), P10253. purified human GAA, 4-MU-alpha-glucoside fluorescence. Potency, µM (doses to about 76.9 µM), inactives show top-dose activity change, negative = inhibition, usual class: inhibitors. actives 0.005% (n = 200,000);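 further: potency means the concentration at half of the fitted maximal effect; plate controls were uninhibited enzyme wells for no effect and no-enzyme background for full effect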
#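 Human alpha-glucosidase, 4 nM, pre-mixed with test compounds before 400 uM 4-methylumbelliferyl substrate; 20 min room temperature at pH 5.0. Fluorescence read after pH 10 stop; AC50 values from Hill-equation fits.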
# B2AR arrestin: qHTS assay of beta-arrestin-biased ligands of beta2-adrenergic receptor; Beta-2 adrenergic receptor (Homo sapiens), P07550; beta-arrestin recruitment to beta2AR, cell-based reporter; Potency, µM (highest dose often 46.1 µM), for inactives: at the highest dose activation, usual class: activators; actives 0.02% (n = 330,000); AID 492947, 2010;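 further: potency means the concentration at half of the fitted maximal effect; 0% = DMSO controls and full agonism = EC100 isoproterenol or metaproterenol; nearly all actives have a fitted effect of over 65% in size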
# Target sequence (P07550 whole entry, looked up): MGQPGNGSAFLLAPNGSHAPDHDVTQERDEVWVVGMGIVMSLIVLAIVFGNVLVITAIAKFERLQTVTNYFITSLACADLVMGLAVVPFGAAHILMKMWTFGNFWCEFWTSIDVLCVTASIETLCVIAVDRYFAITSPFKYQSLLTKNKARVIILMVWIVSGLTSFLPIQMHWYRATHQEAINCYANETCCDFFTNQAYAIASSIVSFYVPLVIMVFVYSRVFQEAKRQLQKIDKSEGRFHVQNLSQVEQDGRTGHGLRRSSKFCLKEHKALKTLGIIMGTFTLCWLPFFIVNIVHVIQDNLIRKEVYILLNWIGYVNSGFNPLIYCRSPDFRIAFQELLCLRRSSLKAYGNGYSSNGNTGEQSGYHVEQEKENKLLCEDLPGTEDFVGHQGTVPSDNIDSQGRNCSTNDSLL
# Coupling enz: qHTS Assay for Inhibitors of Fructose-1,6-bisphosphate Aldolase from Giardia Lamblia: Coupling assay counterscreen; coupling enzyme system counterscreen, AmpLite Red fluorescence; activity change, negative = inhibition, % at 58.2 µM, hits read low; actives 0.67% (n = 290,000); AID 2472, 2010; in the data active means activity change below about -30%
#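 Counterscreen of the coupled detection system alone, without aldolase: glyceraldehyde-3-phosphate coupling enzymes plus AmpLite Red readout. Compounds at 57.5 uM final, 10 min RT preincubation, 20 min RT reaction, fluorescence 525/598 nm.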
# GAA glycogen: qHTS Assay for Inhibitors and Activators of Human alpha-Glucosidase Cleavage of Glycogen; recombinant GAA, glycogen substrate, Amplex Red glucose oxidase fluorescence; Potency, µM (highest dose often 76.4 µM), for inactives: top-dose activity change, negative = inhibition, most hits filed as inhibitors; Lysosomal alpha-glucosidase (Homo sapiens), P10253; actives 0.38% (n = 300,000);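 further: potency means the concentration at half of the fitted maximal effect; 0% = full enzyme reaction and -100% = no-enzyme basal signal; the screen sought inhibitors and activators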
#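 Recombinant human alpha-glucosidase (4 nM final) hydrolysed bovine liver glycogen (30 ug) for 40 min at 37 C in pH 5.0 citrate/phosphate with 0.01% Tween-20. Released glucose detected by glucose oxidase/Amplex Red, Ex 573/Em 610 nm. Compounds up to 77 uM; AC50 from Hill fits.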
# GAA spleen mod: qHTS Assay for Inhibitors and Activators of Human alpha-Glucosidase From Spleen Homogenate. Potency, µM (series often up to 79.9 µM), for the others: at the top dose activity change, negative = inhibition, actives largely listed as inhibitors. Lysosomal alpha-glucosidase (Homo sapiens), P10253. AID 2112, 2009. actives 0.006% (n = 240,000). human spleen homogenate, 4-MU-alpha-glucoside fluorescence;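 further: potency means the concentration at half of the fitted maximal effect; 0% = enzyme with vehicle and -100% = no enzyme basal signal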
#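 Enzyme source: human spleen homogenate, 1 ug/well. Buffer 50 mM citric acid/K phosphate pH 5.0, 0.01% Tween-20. 4-MU-alpha-glucoside 1 mM; 37 C x 40 min; NaOH/glycine stop; fluorescence.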
# The depositor's hits bear a star; u = inconclusive; x = no result given; ! = a repeat was not active; [ ] = dose if it differs, or a comment. Unless noted, the call rests on the fitted dose curve; in most records, active means well fitted curve in the direction sought with a large enough effect; inconclusive means small, poorly fitted or top-dose-only effect, or another doubt; inactive means no such curve, though single readings can be large; an effect the other way counts as inactive or inconclusive. Unless noted, on the % scale 0 is the no-effect control and ±100 the full control effect.
SMILES,GAA inhib,B2AR arrestin,Coupling enz,GAA glycogen,GAA spleen mod
N#Cc1cc(Cl)c(N2CCOCC2)cc1C#N,1.5%,0.0%,0.5,-15.3%,-2.3%
c1ccc2c(c1)Nc1cc3ccccc3cc1S2,-9.7%,-0.2%,-13.2,u,-2.9%
O=C(COC(=O)c1ccc2c(c1[N+](=O)[O-])C(=O)c1ccccc1C2=O)NC1CC1,3.8%,-0.1%,-33.3*,0.6%,13.6%
N[C@@H](COC(c1cccc(F)c1)c1ccccc1OCc1ccccc1)C(=O)O (some centres not stated),x,x,-2.9,x,0.0%
c1ccc(-c2nc3ccccn3c2NCc2ccc3c(c2)OCO3)cc1,8.2%,-0.1%,0.4,24.9µM*,6.3%
Cc1cccc(OCC(=O)Nc2ccc3c(c2)nc(CCN2CCN(c4ccccn4)CC2)n3C)c1,x,-0.2%,3.3,3.0%[76.3 µM],x
COc1cccc([C@@H]2Oc3ccc(Br)cc3C(=O)[C@H]2OC(=O)Nc2ccc(OC(F)F)cc2)c1,x,x,1.2,x,-0.6%
CC[C@H](C)[C@H](NC(=O)[C@H](CO)NC(=O)[C@H](CC(N)=O)NC(=O)[C@H](CC(C)C)NC(=O)[C@H](Cc1ccc(O)cc1)NC(=O)[C@H](CCCCN)NC(=O)[C@H](CCCCN)NC(=O)[C@@H](NC(=O)[C@H](C)NC(=O)[C@H](CCSC)NC(=O)[C@H](CCC(N)=O)NC(=O)[C@H](CCCCN)NC(=O)[C@H](CCCNC(=N)N)NC(=O)[C@H](CC(C)C)NC(=O)[C@H](CCCNC(=N)N)NC(=O)[C@@H](NC(=O)[C@H](Cc1ccc(O)cc1)NC(=O)[C@H](CC(N)=O)NC(=O)[C@H](CC(=O)O)NC(=O)[C@@H](NC(=O)[C@H](Cc1ccccc1)NC(=O)[C@@H](NC(=O)[C@H](C)NC(=O)[C@H](CC(=O)O)NC(=O)[C@H](CO)NC(=O)[C@@H](N)Cc1cnc[nH]1)C(C)C)[C@@H](C)O)[C@@H](C)O)C(C)C)C(=O)N[C@@H](CC(C)C)C(=O)N[C@@H](CC(N)=O)C(N)=O,x,x,0.5,x,9.2%
COc1cc2c(cc1OC)CN(Cc1nc3ccsc3c(=O)[nH]1)CC2,3.7%,-0.4%,-42.6*,20.7%,-3.2%
O=C(NNc1nc2c(F)cc(F)cc2s1)C1=COCCO1,1.3%,0.1%,0.8,4.43µM*,13.0%
CCO/C=C1/C(=O)N(Cc2ccccc2)C(=O)c2ccccc21,-2.7%,-0.5%,-44.4*,4.9%,3.9%
COc1ccc2cc3[n+](cc2c1OC)CCc1cc2c(cc1-3)OCO2,-0.6%,0.0%,-35.7*!,4.1%,-3.0%
Cc1cccc(O)c1,x,x,0.9,x,4.9%
CCOc1cc(/C=N/NC(N)=O)cc(Br)c1OCc1ccccc1F,-4.7%,-1.3%,2.1,1.3%,2.7%
COC(=O)C(C(C)=O)C1=C/C(=N\S(=O)(=O)c2ccc(C)cc2)c2ccccc2C1=O (configuration not stated),-4.0%,0.6%,-33.4*,20.2%,-11.7%
COc1ccc(-c2nc3ccccn3c2NCc2ccc3c(c2)OCO3)cc1,-1.7%,0.4%,0.0,8.84µM*,-12.4%
OCCCc1ccccc1,x,x,1.9,x,-1.7%
N#Cc1cc2ccc(N3CCOCC3)cc2cc1C#N,-2.5%,-0.2%,-42.7*,7.3%,7.8%
O=C1C(Nc2cccc(O)c2)=C(N2CCCCC2)C(=O)c2ccccc21,u,-3.4%,-51.5*,u,-1.1%
OCC1CCCN(C(=S)Nc2ccc(Nc3ccccc3)cc2)C1 (configuration not stated),-11.7%,-0.2%,3.0,25.1µM*,-7.7%
COc1ccc(C2CC(=O)N3CN(c4ccc(C)c(Cl)c4)CSC3=C2C#N)cc1 (configuration not stated),3.3%[15.4 µM],-0.2%,-35.6*,-7.4%,-5.4%
CCCn1nnc(NC(=O)c2ccc(-c3cccc(Cl)c3)o2)n1,6.0%,-0.1%,3.1,-13.8%,2.9%
CCOc1ccccc1NC(=O)CSc1nc(=O)n(CCN2CCOCC2)c2c1CCCC2,x,0.3%,x,x,x
Cc1ccc(C(=O)C(NC(=O)c2ccco2)Nc2sc3c(c2C(N)=O)CCCC3)cc1 (configuration not stated),-6.8%,-0.6%,-4.9,24.9µM*,-10.5%
c1ccc(-c2nc(-n3ccnc3)nc(-n3ccnc3)n2)cc1,-4.3%,0.1%,-50.9*,-3.2%,-1.7%
CCC12C=C(/C=C/c3ccccc3)C(CC)(C1)C(c1ccccc1)CC2=O (configuration not stated),x,x,0.8,x,8.7%[17.4 µM]
COc1ccc(Nc2nnc(-c3ccc(O)cc3)c3ccccc23)cc1,5.1%,0.6%,-9.2,-6.4%,1.2%
COC(=O)N[C@@H](CCc1ccccc1)[C@]1(C(=O)OC)CCCC1=O,x,x,2.5,x,0.9%
Oc1[nH]c2ccccc2c1C=Nc1ccc2c(c1)OCCO2,-3.5%,-0.5%,-7.2,31.6µM*,-10.2%
Cc1coc2c1C(=O)C(=O)c1c-2ccc2c1CCCC2(C)C,x,-0.1%,-39.9*,-15.5%,12.4%
